Assay results reported in PubChem BioAssay AID743395 (Broad Institute, 2014).
In all, about 1,200 compounds went through this assay and about 480 (40%) were called active. The set was probably picked from earlier hits. Only a sample is shown. Measured potencies and affinities stand elsewhere. A number with no mark means an inactive call. No rule for the calls is given here.

assay: viability loss in human hepatoma cells – cell-based, CellTiter-Glo luminescence, cherry-pick, set 2, cytotoxicity control, dose response (AID 743395); conditions: HepG2 viability, CellTiter-Glo ATP luminescence, 72 h; series mostly up to 26 µM; activity change, negative = cytotoxicity: at the top concentration;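 also: 0% = neutral control wells and -100% = positive control wells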

Row | Compound | activity change, negative = cytotoxicity
1 | COC(=O)CNc1cc(S(=O)(=O)N2CCCCC2)ccc1Oc1ccc(C(=O)OC)cc1 | 11.2%
2 | COc1ccccc1CNC(=O)Cn1cnnn1 | -10.7%
3 | COc1ccc(NC(=O)C(CC(=O)O)Cc2ccc(Cl)cc2)cc1 (stereo not given) | 12.9%
4 | C#Cc1ccc(C(=O)Nc2ccc(N3CCC(C)CC3)c(C(N)=O)c2)cc1 | -15.7%
5 | COc1ccccc1/C=C/C=N/NC(=O)CCn1cnc2ccccc21 | -31.2%
6 | Cc1ccc(OCC(=O)Nc2ccc3c(c2)ncn3C)cc1 | -12.2%
7 | C[C@H]1CN([C@@H](C)CO)S(=O)(=O)c2ccc(C#Cc3ccccc3F)cc2O[C@H]1CN(C)C(=O)c1ccc2c(c1)OCO2 | 25.8%
8 | COc1cc(/C=N/NC(=O)c2cc(-c3c(C)nn(-c4ccccc4)c3C)n[nH]2)ccc1O | 2.51%
9 | COc1ccc(/C=N/NC(=O)c2cccnc2)cc1CSc1ccccn1 | -16.4%
10 | CC#CCOCC1CNC(=O)O1 (stereo not given) | -6.75%
11 | CCCN1[C@H](C(=O)N2CCOCC2)[C@@H](CO)[C@@H]2Cn3c(ccc(/C=C/c4ccccc4)c3=O)[C@@H]21 | 1.53%
12 | O=C(COC(=O)C1CCC1)Nc1cc(S(=O)(=O)N2CCOCC2)ccc1Cl | 9.46%
13 | CCOc1ccc(S(=O)(=O)N2CCOCC2)cc1NC(=O)CSCC(=O)Nc1ccc(OC)cc1 | -6.38%
14 | COC(=O)[C@H](CCSC)NC(=O)Cn1cc(C)c(=O)[nH]c1=O | -3.37%
15 | COCOc1cccc(CN2CCC2(C)C(=O)Nc2ccc(C)c(O)c2)c1 (stereo not given) | -20.5%
16 | CCN(C(=O)CSc1nnc(C)n1-c1ccc(C)cc1)c1c(N)n(Cc2ccccc2)c(=O)[nH]c1=O | -6.86%
17 | COc1ccc(S(=O)(=O)Nc2ccc3c(c2)C(=O)N([C@@H](C)CO)C[C@H](C)[C@H](CN(C)Cc2ccc(Cl)c(Cl)c2)OCCCC[C@@H](C)O3)cc1 | 7.33%
18 | Cc1ccc(S(=O)(=O)Nc2ccc3c(c2)C(=O)N([C@@H](C)CO)C[C@H](C)[C@H](CN(C)S(=O)(=O)c2ccc(Cl)cc2)OCCCC[C@@H](C)O3)cc1 | 7.44%
19 | COc1ccc(NC(=O)N(C)C[C@H]2Oc3c(cccc3N(C)C)C(=O)N([C@H](C)CO)C[C@H]2C)cc1 | -8.08%
20 | Cc1ccc(N2CC(C(=O)N(C)CC(=O)Nc3ccc(Cl)c(C(F)(F)F)c3)CC2=O)cc1 (stereo not given) | 11%
21 | COc1ccc(OCC(=O)NNC(=O)CCc2ccccc2)cc1 | 17.5%
22 | Cn1nc(C(=O)NNC(=O)CCOc2ccc(C(C)(C)C)cc2)c2ccccc2c1=O | -16.7%
23 | O=c1cc(-c2ccccc2)[nH]c2ccc(F)cc12 | -11.9%
24 | O=C(Nc1ccc(F)cc1)Nc1ccc(N2CCOCC2)c2nonc12 | -14.1%
25 | COC(=O)c1ccc(C(=O)NC2CCCc3c2cnn3-c2ccc(C)c(C)c2)cc1 (stereo not given) | -8.84%

Row | Compound | activity change, negative = cytotoxicity
26 | O=C(N/N=C/c1ccccc1OC(F)F)c1cc(-c2ccncc2)nc2ccccc12 | -20.7%
27 | O=C(CN1CCN(S(=O)(=O)c2ccc(F)c(Cl)c2)CC1)N1CCc2ccccc2C1 | -20.4%
28 | Cc1ccc(C)c(NC(=O)CSc2nc3c(c(=O)n2C)SC(C)C3)c1 (stereo not given) | -11.9%
29 | Cc1ccc(NC(=O)c2c(C)noc2C)cc1S(=O)(=O)N1CCOCC1 | -6.83%
30 | COC(=O)c1c(-c2ccc(C)cc2)csc1NC(=O)c1c(-c2ccccc2)noc1C | -3.85%
31 | O=C(CSc1nc2ccccc2n1-c1ccccc1)Nc1ncc(Cl)cc1Cl | -9.54%
32 | O=C(COc1ccc(F)cc1Cl)Nc1cccc(S(=O)(=O)N2CCCCCC2)c1 | 1.09%
33 | O=S1(=O)CCN(C(CO)c2ccccc2)CC1 (stereo not given) | -12.1%
34 | COc1ccc(/C=C2\SC(=O)N(CCNC(=O)C3=COCCO3)C2=O)cc1 | -18%
35 | CC1(c2ccc3ccccc3c2)CCC(=O)O1 (stereo not given) | -3.36%
36 | COc1ccc(S(=O)(=O)N2CCN(CCOc3ccccc3Cl)CC2)cc1OC | -28.1%
37 | CCCCN1C(=O)/C(=C/C=C2\Oc3ccccc3N2CC)SC1=S | -19.4%
38 | COc1cc(/C=C2\SC(=S)N(NC(=O)c3ccncc3)C2=O)ccc1O | -8.91%
39 | O=C(CCNS(=O)(=O)c1cccc(C(F)(F)F)c1)NC1CC1 | 2.26%
40 | Clc1ccc(CSc2nncn2-c2ccc3c(c2)OCCO3)cc1 | -6.14%
41 | COc1ccc(S(=O)(=O)N2CC[C@@H]3[C@@H](CO)Nc4ccc(-c5ccc(C#N)cc5)cc4[C@@H]32)cc1 | -18.6%
42 | O=S(=O)(c1ccc(F)cc1)N1CC[C@@H]2[C@@H](CO)Nc3ccc(-c4ccc(F)cc4)cc3[C@@H]21 | -28.2%
43 | COc1ccc(S(=O)(=O)N2CC[C@@H]3[C@@H](CO)Nc4ccc(C5=CCCCC5)cc4[C@@H]32)cc1 | -2.3%
44 | O=C(c1cccnc1)N1CC[C@@H]2[C@H](CO)Nc3ccc(C4=CCCCC4)cc3[C@@H]21 | -8.51%
45 | Cc1ccc(S(=O)(=O)N2CCN(C(=O)CN(Cc3ccco3)Cc3cccs3)CC2)cc1 | -9.06%
46 | CCN(C(=O)COC(=O)c1cccc2ccccc12)c1c(N)n(Cc2ccccc2)c(=O)[nH]c1=O | 0.991%
47 | O=C(Nc1ccc(F)cc1)C1CCN(C(=O)c2ccc(F)cc2)CC1 | -3.03%
48 | COc1cccc(-c2nnc(SCC(=O)NC3CCS(=O)(=O)C3)n2C)c1 (stereo not given) | 12.4%
49 | O=C(NCc1ccccn1)c1n[nH]c(=O)c2ccccc12 | 0.51%
50 | CCC(=O)c1ccc(OCC(=O)OCC(=O)N2CCc3ccccc3C2)cc1 | -7.38%
